The record followed here is PubChem BioAssay (EPA / NIEHS).

Experiment [1] in a line: BSK_4H_Eotaxin3: BioMAP Diversity Plus: 4H Assay for Eotaxin 3 Biomarker Activity (AID 2283000; active = hit-call score of the fitted dose curve at least 0.9, where 1 is the maximum; inactive = score below 0.9;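 as to outcome: CCL26 protein level quantified by ELISA in parallel with SRB cytotoxicity check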). Particulars: primary human endothelial cells (HUVEC); actives raise or lower the signal. In a few lines: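 Eotaxin-3 (CCL26) levels were measured by ELISA in HUVEC primary cultures 24 h post-dosing. Gain or loss of signal was fitted in both directions, with DMSO serving as baseline and negative control.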

For experiment [2], the target named is human Peroxisome Proliferator-activated Receptor alpha (PPARa), PPARA (gene 5465) (UniProt Q07869). Briefly: ATG_PPARa_TRANS: Attagene TRANS-FACTORIAL HepG2 Assay for human Peroxisome Proliferator-activated Receptor alpha (PPARa) (AID 2283001).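 As to AC50: potency for gain of reporter signal over DMSO so agonist or activator.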 The essentials:
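Reporter transcripts quantified by RT-PCR plus capillary electrophoresis after 24 h treatment, fitted upward relative to DMSO. Cells: human HepG2 transiently carrying multiple GAL4-UAS reporter units driven by NR-Gal4 chimeras.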

Experiment [3] deals with human Peroxisome Proliferator-activated Receptor delta (PPARd), PPARD (gene 5467) (UniProt Q03181). Briefly: ATG_PPARd_TRANS: Attagene TRANS-FACTORIAL HepG2 Assay for human Peroxisome Proliferator-activated Receptor delta (PPARd) (AID 2283002). In a few lines:
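Read-out is induced reporter mRNA, quantified by RT-PCR with fluorescent labelling and capillary electrophoresis after 24 h dosing. Cells are HepG2 transiently carrying multiple GAL4-UAS reporter units driven by exogenous NR-GAL4 chimeras; DMSO serves as baseline.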

Read-out in experiment [4]: Intercellular Adhesion Molecule 1 (ICAM1), ICAM1 (gene 3383)
Briefly: BSK_3C_ICAM1: BioMAP Diversity Plus: 3C Assay for Intercellular Adhesion Molecule 1 (ICAM1) Biomarker Activity (AID 2283003; active = hit-call score of the fitted dose curve at least 0.9, where 1 is the maximum; inactive = score below 0.9). Particulars: primary human endothelial cells (HUVEC); actives raise or lower the signal. In a few lines: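 ELISA readout of ICAM1 in human umbilical vein endothelial cells in the 3C system, taken 24 h post-dose. Gain or loss of signal versus DMSO was fitted in both directions, with SRB total-protein staining run in parallel.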

The nature of experiment [5]: BSK_3C_Proliferation: Cell Proliferation Assessment in the BioMAP Diversity Plus: 3C Assay (AID 2283006; active = hit-call score of the fitted dose curve at least 0.9, where 1 is the maximum; inactive = score below 0.9;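 as to AC50: potency may reflect either rise or fall in cell number versus DMSO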). The conditions noted are these: primary human endothelial cells (HUVEC). In a few lines: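 Proliferation as total protein: sulforhodamine B (0.1%) stain of TCA-fixed subconfluent human umbilical vein endothelial cells, absorbance 560 nm, 48 h after dosing. Activity fitted in both directions against DMSO baseline.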

The target in experiment [6] is Nuclear receptor subfamily 1 group I member 2 (Homo sapiens) (UniProt O75469). Briefly: ATG_PXR_TRANS: Attagene TRANS-FACTORIAL HepG2 Assay for human Pregnane X Receptor (PXR) (AID 2283008). The essentials:
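Trans-factorial format: exogenous NR-Gal4 fusion activity, not endogenous factor, in transfected human HepG2 liver cells. After 24 h dosing, RNA isolated, reverse-transcribed, amplified and resolved by capillary electrophoresis; induction scored versus DMSO.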

In experiment [7] the target is human RAR-related Orphan Receptor gamma (RORg), RORC (gene 6097) (UniProt P51449). Briefly: ATG_RORg_TRANS: Attagene TRANS-FACTORIAL HepG2 Assay for human RAR-related Orphan Receptor gamma (RORg) (AID 2283011). The essentials: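 HepG2 cells transiently transfected with GAL4-UAS reporter units and chimeric RORg-Gal4 construct; after 24 h chemical exposure, reporter mRNA measured by RT-PCR with fluorescent capillary electrophoresis, gain of signal fitted against DMSO.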

In experiment [8] the target is Retinoic acid receptor RXR-alpha (Homo sapiens) (UniProt P19793). Briefly: ATG_RXRa_TRANS: Attagene TRANS-FACTORIAL HepG2 Assay for human Retinoid X Receptor alpha (RXRa) (AID 2283012). The essentials:
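TRANS format reporting activity of exogenous RXRa-Gal4 chimera in transiently transfected HepG2, 24 h exposure. Reporter transcripts quantified by RT-PCR with capillary electrophoresis, with gain of signal scored relative to DMSO.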

The target in experiment [9] is human Thyroid Receptor alpha (THRa1), THRA (gene 7067) (UniProt P10827). Briefly: ATG_THRa1_TRANS: Attagene TRANS-FACTORIAL HepG2 Assay for human Thyroid Receptor alpha (THRa1) (AID 2283014). The essentials:
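HepG2 cells transiently transfected with chimeric NR-Gal4 and GAL4-UAS reporter units, dosed 24 h. Reporter mRNA quantified by RT-PCR, fluorescent labeling, HpaI digestion and capillary electrophoresis; gain-of-signal fit versus DMSO.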

Read-out in experiment [10]: E-selectin (Homo sapiens) (UniProt P16581)
Briefly: BSK_3C_Eselectin: BioMAP Diversity Plus: 3C Assay for Eselectin Biomarker Activity (AID 2283015; active = hit-call score of the fitted dose curve at least 0.9, where 1 is the maximum; inactive = score below 0.9;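 as to outcome: cell surface E-selectin protein quantified by ELISA 24 h after dosing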). Particulars: primary human endothelial cells (HUVEC); actives raise or lower the signal. In a few lines:
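Primary human umbilical vein endothelial cells (3C system), read 24 h after compound addition; E-selectin measured by ELISA. Bidirectional curve fitting against DMSO baseline; cytotoxicity by parallel SRB total-protein staining.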

Read-out in experiment [11]: Interleukin-1 alpha (IL1a), IL1A (gene 3552)
Briefly: BSK_BE3C_IL1a: BioMAP Diversity Plus: BE3C Assay for Interleukin-1 alpha (IL1a) Biomarker Activity (AID 2283016; active = hit-call score of the fitted dose curve at least 0.9, where 1 is the maximum; inactive = score below 0.9). The conditions noted are these: primary human bronchial epithelial cells; actives raise or lower the signal. The essentials:
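IL-1a measured by ELISA after 24 h treatment of human primary bronchial epithelial cells, with gain or loss of signal fitted versus DMSO. Parallel cultures stained with SRB gauge overt cytotoxicity.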

Read-out in experiment [12]: Monocyte Chemoattractant Protein-1 (MCP1), CCL2 (gene 6347)
Briefly: BSK_4H_MCP1: BioMAP Diversity Plus: 4H Assay for Monocyte Chemoattractant Protein-1 (MCP1) Biomarker Activity (AID 2283018; active = hit-call score of the fitted dose curve at least 0.9, where 1 is the maximum; inactive = score below 0.9). Particulars: primary human endothelial cells (HUVEC); actives raise or lower the signal. In a few lines:
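ELISA of MCP-1 (CCL2) 24 h after chemical dosing of HUVEC in the BioMAP 4H system. Gain or loss versus DMSO fitted; parallel SRB staining (560 nm) tracked overt cytotoxicity.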

Read-out in experiment [13]: Human Leukocyte Antigen - DR isotype (HLADR), HLA-DRA (gene 3122)
Briefly: BSK_3C_HLADR: BioMAP Diversity Plus: 3C Assay for Human Leukocyte Antigen - DR isotype (HLADR) Biomarker Activity (AID 2283019; active = hit-call score of the fitted dose curve at least 0.9, where 1 is the maximum; inactive = score below 0.9). The conditions noted are these: primary human endothelial cells (HUVEC); actives raise or lower the signal. The essentials: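 HUVEC monoculture, HLA-DR measured by ELISA 24 h after chemical dosing. Fitted bidirectionally against DMSO baseline; parallel SRB staining assessed cytotoxicity, with 3C proliferation read by SRB at 48 h.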

Experiment [14] addresses human Retinoic Acid Receptor beta (RARb), RARB (gene 5915) (UniProt P10826). Briefly: ATG_RARb_TRANS: Attagene TRANS-FACTORIAL HepG2 Assay for human Retinoic Acid Receptor beta (AID 2283004). In a few lines:
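HepG2 cells were transiently transfected with GAL4-UAS reporter units that report activity of exogenous chimeric NR-Gal4 proteins, then exposed to compound for 24 h. Reporter mRNA was quantified by RT-PCR with capillary electrophoresis fluorescence, as gain of signal over DMSO.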

In experiment [15] the target is human Retinoic Acid Receptor gamma (RARg), RARG (gene 5916) (UniProt P13631). Briefly: ATG_RARg_TRANS: Attagene TRANS-FACTORIAL HepG2 Assay for human Retinoic Acid Receptor gamma (RARg) (AID 2283009). In a few lines: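 Transactivation of exogenous RARg-Gal4 fusion measured as reporter transcript induction after 24 h in transfected HepG2 cells. RNA reverse-transcribed, amplified, fluorescently labeled and resolved by capillary electrophoresis; increase relative to DMSO.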

Experiment [16] deals with human Retinoid X Receptor beta (RXRb), RXRB (gene 6257) (UniProt P28702). Briefly: ATG_RXRb_TRANS: Attagene TRANS-FACTORIAL HepG2 Assay for human Retinoid X Receptor beta (RXRb) (AID 2283013). In a few lines:
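Readout is reporter transcript induction after 24 h dosing. It is measured by RT-PCR of total RNA followed by fluorescent capillary electrophoresis. HepG2 liver cells carry transfected multiple reporter units driven by an exogenous RXRb-Gal4 fusion; activity is relative to DMSO.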

Experiment [17] has as its target Peroxisome proliferator-activated receptor gamma (Homo sapiens) (UniProt P37231). Briefly: ATG_PPARg_TRANS: Attagene TRANS-FACTORIAL HepG2 Assay for human Peroxisome Proliferator-activated Receptor-gamma (PPARg) (AID 2283007). In a few lines:
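After 24 h of chemical exposure, transfected HepG2 cells carrying PPARγ-Gal4 chimera reporter constructs are lysed for RNA. Reporter transcripts are measured by RT-PCR and capillary electrophoresis with fluorescent labelling, and gain of signal is fitted versus DMSO.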

Experiment [18] addresses human RAR-related Orphan Receptor beta (RORb), RORB (gene 6096) (UniProt Q92753). Briefly: ATG_RORb_TRANS: Attagene TRANS-FACTORIAL HepG2 Assay for human RAR-related Orphan Receptor beta (RORb) (AID 2283010). In a few lines:
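Read-out is reporter mRNA induction, quantified by RT-PCR with fluorescent capillary electrophoresis, 24 h post-dose in transiently transfected HepG2 expressing exogenous NR-Gal4 chimera. Activity fitted upward versus DMSO.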

SMILES strings stand for the structures. Records with an inconclusive call do not appear. The source made the active and inactive calls. The calls were made as follows, unless noted: active = hit-call score of the fitted dose curve at least 0.9, where 1 is the maximum; inconclusive = response in the unintended direction; inactive = score below 0.9.

Sequence of human RAR-related Orphan Receptor beta (RORb), RORB (gene 6096) (Q92753 whole entry, looked up, the tested form may be a part): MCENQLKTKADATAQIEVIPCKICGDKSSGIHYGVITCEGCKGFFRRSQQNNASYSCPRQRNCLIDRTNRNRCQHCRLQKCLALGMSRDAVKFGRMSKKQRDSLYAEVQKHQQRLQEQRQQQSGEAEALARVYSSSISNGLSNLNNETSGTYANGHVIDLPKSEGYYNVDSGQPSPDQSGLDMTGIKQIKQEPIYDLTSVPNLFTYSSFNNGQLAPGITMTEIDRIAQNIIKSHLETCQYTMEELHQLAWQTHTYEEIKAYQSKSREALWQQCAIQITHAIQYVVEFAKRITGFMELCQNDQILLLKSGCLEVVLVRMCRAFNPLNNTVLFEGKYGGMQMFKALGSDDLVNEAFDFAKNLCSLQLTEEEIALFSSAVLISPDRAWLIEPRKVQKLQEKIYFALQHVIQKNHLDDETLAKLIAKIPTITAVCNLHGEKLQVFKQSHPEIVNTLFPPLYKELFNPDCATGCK
Sequence of human Thyroid Receptor alpha (THRa1), THRA (gene 7067) (P10827 whole entry, looked up, the tested form may be a part): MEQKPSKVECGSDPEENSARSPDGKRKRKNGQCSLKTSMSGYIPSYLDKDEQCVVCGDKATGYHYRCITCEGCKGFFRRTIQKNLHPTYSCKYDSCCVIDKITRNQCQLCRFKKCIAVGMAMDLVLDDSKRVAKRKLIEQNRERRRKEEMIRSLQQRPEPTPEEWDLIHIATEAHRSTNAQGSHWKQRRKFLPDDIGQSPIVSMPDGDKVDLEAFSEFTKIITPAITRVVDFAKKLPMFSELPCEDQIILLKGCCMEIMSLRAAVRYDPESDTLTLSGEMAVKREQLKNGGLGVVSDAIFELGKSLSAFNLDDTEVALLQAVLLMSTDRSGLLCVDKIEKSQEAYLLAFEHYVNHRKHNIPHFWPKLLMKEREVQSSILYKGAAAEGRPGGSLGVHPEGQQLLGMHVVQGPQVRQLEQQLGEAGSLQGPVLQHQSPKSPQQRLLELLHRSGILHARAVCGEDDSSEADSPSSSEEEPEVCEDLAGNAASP
Sequence of human Peroxisome Proliferator-activated Receptor alpha (PPARa), PPARA (gene 5465) (Q07869 whole entry, looked up, the tested form may be a part): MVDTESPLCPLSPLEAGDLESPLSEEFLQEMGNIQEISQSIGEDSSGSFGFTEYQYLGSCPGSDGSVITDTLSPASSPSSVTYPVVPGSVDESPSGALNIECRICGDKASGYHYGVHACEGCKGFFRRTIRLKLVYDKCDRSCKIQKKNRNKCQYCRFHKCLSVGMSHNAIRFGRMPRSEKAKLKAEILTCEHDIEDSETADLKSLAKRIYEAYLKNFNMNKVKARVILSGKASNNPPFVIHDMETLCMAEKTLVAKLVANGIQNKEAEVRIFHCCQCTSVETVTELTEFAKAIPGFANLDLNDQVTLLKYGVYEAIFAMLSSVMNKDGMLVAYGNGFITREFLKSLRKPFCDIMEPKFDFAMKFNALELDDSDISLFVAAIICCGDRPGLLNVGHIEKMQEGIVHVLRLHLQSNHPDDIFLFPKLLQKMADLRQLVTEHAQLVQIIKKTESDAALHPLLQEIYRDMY
Sequence of E-selectin (Homo sapiens) (P16581 whole entry, looked up): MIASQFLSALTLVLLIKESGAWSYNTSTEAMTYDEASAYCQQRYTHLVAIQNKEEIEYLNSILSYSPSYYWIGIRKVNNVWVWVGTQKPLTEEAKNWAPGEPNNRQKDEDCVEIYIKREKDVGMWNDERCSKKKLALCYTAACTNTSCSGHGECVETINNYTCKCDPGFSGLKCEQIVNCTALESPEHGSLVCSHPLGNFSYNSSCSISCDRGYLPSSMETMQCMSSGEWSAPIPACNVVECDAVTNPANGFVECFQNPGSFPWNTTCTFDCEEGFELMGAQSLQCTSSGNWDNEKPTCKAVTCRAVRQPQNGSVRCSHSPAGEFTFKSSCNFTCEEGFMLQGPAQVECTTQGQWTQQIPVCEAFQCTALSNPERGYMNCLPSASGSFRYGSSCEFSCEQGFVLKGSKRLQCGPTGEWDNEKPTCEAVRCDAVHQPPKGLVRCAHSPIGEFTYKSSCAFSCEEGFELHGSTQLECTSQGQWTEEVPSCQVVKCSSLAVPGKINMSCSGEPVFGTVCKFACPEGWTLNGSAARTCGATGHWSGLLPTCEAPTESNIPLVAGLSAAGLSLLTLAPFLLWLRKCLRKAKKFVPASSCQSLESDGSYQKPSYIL
Sequence of human RAR-related Orphan Receptor gamma (RORg), RORC (gene 6097) (P51449 whole entry, looked up, the tested form may be a part): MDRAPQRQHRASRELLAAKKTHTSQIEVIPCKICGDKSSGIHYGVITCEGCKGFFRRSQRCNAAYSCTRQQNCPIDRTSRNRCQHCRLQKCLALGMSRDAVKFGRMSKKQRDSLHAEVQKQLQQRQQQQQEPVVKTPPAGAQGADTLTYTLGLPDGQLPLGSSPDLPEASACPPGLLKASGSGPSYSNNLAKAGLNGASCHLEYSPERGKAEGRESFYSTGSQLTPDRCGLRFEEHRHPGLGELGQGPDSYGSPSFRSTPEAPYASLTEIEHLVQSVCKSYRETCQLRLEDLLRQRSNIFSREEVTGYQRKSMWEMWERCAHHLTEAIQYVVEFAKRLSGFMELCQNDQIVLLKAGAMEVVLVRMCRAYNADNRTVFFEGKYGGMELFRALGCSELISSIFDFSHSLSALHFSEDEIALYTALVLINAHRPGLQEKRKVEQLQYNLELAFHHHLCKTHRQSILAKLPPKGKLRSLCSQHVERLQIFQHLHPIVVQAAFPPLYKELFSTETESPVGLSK
Sequence of Nuclear receptor subfamily 1 group I member 2 (Homo sapiens) (O75469 whole entry, looked up, the tested form may be a part): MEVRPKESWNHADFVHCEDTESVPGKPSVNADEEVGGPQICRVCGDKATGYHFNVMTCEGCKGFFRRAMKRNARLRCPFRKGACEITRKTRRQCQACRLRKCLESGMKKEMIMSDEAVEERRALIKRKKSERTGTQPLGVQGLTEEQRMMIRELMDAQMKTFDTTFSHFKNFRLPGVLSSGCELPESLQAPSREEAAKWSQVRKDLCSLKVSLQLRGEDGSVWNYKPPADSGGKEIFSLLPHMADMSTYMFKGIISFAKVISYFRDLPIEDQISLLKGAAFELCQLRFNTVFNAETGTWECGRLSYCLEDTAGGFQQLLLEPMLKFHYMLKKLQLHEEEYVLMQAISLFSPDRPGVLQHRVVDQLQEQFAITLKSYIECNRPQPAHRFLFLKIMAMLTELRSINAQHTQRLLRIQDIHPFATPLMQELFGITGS
Sequence of human Peroxisome Proliferator-activated Receptor delta (PPARd), PPARD (gene 5467) (Q03181 whole entry, looked up, the tested form may be a part): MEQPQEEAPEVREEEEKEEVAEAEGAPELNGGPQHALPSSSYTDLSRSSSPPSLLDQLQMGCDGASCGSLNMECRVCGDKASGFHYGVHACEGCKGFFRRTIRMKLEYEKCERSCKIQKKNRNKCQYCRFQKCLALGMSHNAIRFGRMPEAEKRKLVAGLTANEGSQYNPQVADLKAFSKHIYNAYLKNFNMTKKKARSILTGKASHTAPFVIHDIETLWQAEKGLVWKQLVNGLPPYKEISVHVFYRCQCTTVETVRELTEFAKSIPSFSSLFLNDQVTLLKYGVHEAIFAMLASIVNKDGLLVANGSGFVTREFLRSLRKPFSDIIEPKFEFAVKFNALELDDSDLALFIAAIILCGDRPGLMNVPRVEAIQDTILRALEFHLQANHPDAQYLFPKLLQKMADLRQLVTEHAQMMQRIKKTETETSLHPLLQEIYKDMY
Sequence of human Retinoic Acid Receptor beta (RARb), RARB (gene 5915) (P10826 whole entry, looked up, the tested form may be a part): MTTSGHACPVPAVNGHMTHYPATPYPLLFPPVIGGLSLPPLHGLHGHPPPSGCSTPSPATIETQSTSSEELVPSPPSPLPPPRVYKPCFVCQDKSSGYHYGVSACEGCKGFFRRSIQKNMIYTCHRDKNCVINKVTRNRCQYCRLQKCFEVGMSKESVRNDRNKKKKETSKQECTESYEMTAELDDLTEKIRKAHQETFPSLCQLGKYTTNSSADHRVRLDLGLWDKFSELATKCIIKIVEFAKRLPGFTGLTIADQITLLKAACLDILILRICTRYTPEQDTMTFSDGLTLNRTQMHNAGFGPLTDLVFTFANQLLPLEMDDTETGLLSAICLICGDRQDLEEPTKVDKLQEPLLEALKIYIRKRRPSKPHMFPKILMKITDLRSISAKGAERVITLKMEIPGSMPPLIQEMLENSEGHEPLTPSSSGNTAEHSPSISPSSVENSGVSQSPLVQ
Sequence of human Retinoic Acid Receptor gamma (RARg), RARG (gene 5916) (P13631 whole entry, looked up, the tested form may be a part): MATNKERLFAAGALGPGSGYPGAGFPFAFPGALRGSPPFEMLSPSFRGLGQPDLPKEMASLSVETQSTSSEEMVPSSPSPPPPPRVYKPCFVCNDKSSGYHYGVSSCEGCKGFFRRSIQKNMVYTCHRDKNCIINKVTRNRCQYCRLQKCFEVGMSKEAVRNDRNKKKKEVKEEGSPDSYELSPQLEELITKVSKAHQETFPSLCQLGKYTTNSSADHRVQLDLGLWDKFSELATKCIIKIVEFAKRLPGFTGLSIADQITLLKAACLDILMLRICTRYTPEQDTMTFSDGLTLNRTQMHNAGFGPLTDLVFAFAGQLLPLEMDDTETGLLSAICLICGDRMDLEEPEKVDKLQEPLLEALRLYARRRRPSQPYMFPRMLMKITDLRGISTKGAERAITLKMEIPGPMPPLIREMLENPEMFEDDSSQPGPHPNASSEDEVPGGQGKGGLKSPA
Sequence of Retinoic acid receptor RXR-alpha (Homo sapiens) (P19793 whole entry, looked up, the tested form may be a part): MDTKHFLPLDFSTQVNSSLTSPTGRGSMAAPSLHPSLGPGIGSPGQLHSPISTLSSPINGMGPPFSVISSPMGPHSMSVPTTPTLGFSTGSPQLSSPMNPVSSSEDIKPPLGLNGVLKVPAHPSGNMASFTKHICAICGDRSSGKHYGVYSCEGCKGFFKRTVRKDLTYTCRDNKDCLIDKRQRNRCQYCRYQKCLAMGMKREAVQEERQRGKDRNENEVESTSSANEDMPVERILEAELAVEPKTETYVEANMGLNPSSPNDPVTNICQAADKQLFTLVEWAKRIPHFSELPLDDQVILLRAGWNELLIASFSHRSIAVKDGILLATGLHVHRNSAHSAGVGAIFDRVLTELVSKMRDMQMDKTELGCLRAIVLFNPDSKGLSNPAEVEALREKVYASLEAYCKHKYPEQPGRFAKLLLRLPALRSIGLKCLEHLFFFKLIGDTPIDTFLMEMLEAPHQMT

In general, AC50 refers to the midpoint of the concentration-response curve, whichever way the signal moves. As for `NC(=O)c1c(Cl)cccc1Cl`, the result in experiment [1], in experiment [2], in experiment [3], in [4], in [5] and in experiment [7] was inactive. Besides, the outcome in experiment [8], in experiment [9], in experiment [10], in experiment [11], in [12] and in experiment [13] was inactive. Further, the AC50 in experiment [6] is 0.36 µM (active).
On to `OCCN1CCOCC1`, for which the outcome in experiment [1], in experiment [3], in [4], in [14], in experiment [5] and in experiment [6] was inactive. Moreover, the result in experiment [15], in experiment [7], in [16], in experiment [9], in [10] and in [11] was inactive. The result in [12] and in experiment [13] was inactive.
As for `Nc1ccc(N)c([N+](=O)[O-])c1`, the result in experiment [1], in experiment [2], in [3], in experiment [4], in experiment [14] and in [5] was inactive. Further, the result in [17], in experiment [6], in experiment [15], in experiment [18], in [7] and in experiment [8] was inactive. Further, the outcome in experiment [16], in experiment [9], in [11], in [12] and in [13] was inactive. Moreover, the concentration at half-maximal activity (AC50) in [10] is 13.6 µM (active).
As for `CC(=O)OCC=C(C)CCC=C(C)CCC=C(C)C`, the outcome in [1], in [2], in [4], in [5], in experiment [18] and in experiment [8] was inactive. In addition, the result in experiment [9], in experiment [10], in experiment [11] and in [13] was inactive. The AC50 in [17] is 18.9 µM (active); in experiment [6], 15.7 µM (active); in [16] it was 9.14 µM (active); in [12], 3.97 µM (active).
As to `c1ccc(OCCOc2ccccc2)cc1`, the outcome in experiment [1], in experiment [3], in [4], in experiment [5], in experiment [6] and in experiment [18] was inactive. The result in [8], in experiment [9], in experiment [10], in [11], in experiment [12] and in experiment [13] was inactive.
Take `CCCCCCCC1CCCC1=O` (configuration not stated): the AC50 in [1] was 31.9 µM (active); in experiment [4] it was 31.3 µM (active); in experiment [5] it was 36.8 µM (active); in experiment [6], 34.2 µM (active); in [10] it was 31.3 µM (active); in experiment [11], 34.1 µM (active). For the same compound, the AC50 in [13] was 31.6 µM (active). In addition, the result in [2], in [17], in experiment [15], in [18], in experiment [8] and in [16] was inactive. In [12], the result was inactive.
Consider `CC(C)Cc1ccc(C(C)C(=O)O)cc1` (configuration not stated), for which the outcome in [1], in experiment [4], in experiment [5], in [6], in experiment [15] and in experiment [16] was inactive. The result in [9], in experiment [10], in experiment [11], in experiment [12] and in experiment [13] was inactive. Besides, the AC50 in [2] was 31 µM (active); in [3], 142 µM (active).
`CC(=O)CCC=C(C)CCC=C(C)C`: the AC50 was 31.5 µM (active) in experiment [1], 36.6 µM (active) in experiment [17] and 4.33 µM (active) in experiment [6]. The compound was classed as inactive in experiment [2], in experiment [4], in experiment [5], in experiment [7], in experiment [8] and in experiment [16]. The outcome in experiment [9], in [10], in experiment [11], in experiment [12] and in [13] was inactive.
